Source: PubChem BioAssay (National Center for Advancing Translational Sciences (NCATS))
Cruzain inh noDet: inhibitors of Trypanosoma cruzi cruzain without detergent; P25779; purified cruzain, Z-FR-AMC fluorescence, no detergent; Potency, µM, usual class: inhibitors; 200,000 compounds, 2.3% hits; AID 1476; note: nearly all actives have a fitted effect of over 40% in size
Target sequence (P25779 123-467 limits assumed): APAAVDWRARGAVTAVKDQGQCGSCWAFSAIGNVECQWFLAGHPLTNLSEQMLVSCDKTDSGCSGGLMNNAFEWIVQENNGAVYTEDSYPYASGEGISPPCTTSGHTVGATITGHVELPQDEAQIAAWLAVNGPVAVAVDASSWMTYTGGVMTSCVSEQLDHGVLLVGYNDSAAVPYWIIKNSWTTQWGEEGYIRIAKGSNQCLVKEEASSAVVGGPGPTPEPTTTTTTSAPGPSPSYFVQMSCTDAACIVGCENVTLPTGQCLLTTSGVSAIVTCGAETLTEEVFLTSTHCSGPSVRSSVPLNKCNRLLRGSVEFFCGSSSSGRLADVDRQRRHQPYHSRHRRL
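Purified cruzain at 1.5 nM, pre-incubated 15 min with compound at room temperature in 100 mM sodium acetate pH 5.5, 5 mM DTT, 0.00005% Triton X-100. Reaction started with 2 uM Z-FR-AMC; AMC fluorescence increase over 60 s gives rate.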
Cruzain inh Det: blocks cruzain activity in presence of Triton detergent; P25779; purified cruzain, Z-FR-AMC fluorescence, 0.01% Triton; Potency, µM, actives largely listed as inhibitors; 200,000 compounds, 0.43% hits; AID 1478; note: nearly all actives have a fitted effect of over 40% in size
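Sodium acetate buffer (100 mM, pH 5.5) containing 5 mM DTT and 0.01% Triton X-100 hosted 1.5 nM cruzain and test compound for 15 min at room temperature. Cleavage of 2 uM Z-FR-AMC was then tracked by fluorescence.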
Numbers stand for hits; n = inactive; u = inconclusive. The list is not random: actives were taken first. Their share in the collection is about 2.4%. Calls come from the whole dose curve; as a rule, active = well fitted curve in the direction sought with a large enough effect; inconclusive = small, poorly fitted or top-dose-only effect, or another doubt; inactive = no such curve, though single readings can be large; an effect the other way counts as inactive or inconclusive.

SMILES	Cruzain inh noDet	Cruzain inh Det
COc1ccc(Cn2c(=O)c3cccnc3n(Cc3cccc(F)c3)c2=O)cc1	n	n
Cc1nc2ccn(Cc3ccco3)c(=O)c2cc1C(=O)NCc1ccc(Cl)cc1	u	n
O=C(Nc1ccccc1C(=O)OCC(=O)N1CCc2ccccc2C1)c1ccco1	12.6µM	n
CCOC(=O)c1c(N2C(=O)Nc3cc(Cl)c(Cl)cc3N2O)sc2c1CCCCC2	n	25µM
CCOc1ccc(C(=O)N/N=C/c2ccccc2[N+](=O)[O-])cc1	n	n
COc1ccc(-c2c(C#N)c(SCC(=O)Nc3ccc(C)c(C)c3)nc(C)c2C(=O)Nc2ccc(Cl)cc2)cc1	6.3µM	n
COc1cccc(C2CC(=O)N3CN(C4CCCCC4)CSC3=C2C#N)c1 (stereo not given)	n	28µM
CCOCCCN(Cc1ccco1)S(=O)(=O)c1cc2c(cc1Cl)NC(=O)CO2	n	n
Cc1ccc(C)c(OCCn2cc(/C=C(\C#N)C(=O)NCc3ccco3)c3ccccc32)c1	u	n
CC(=O)c1nn(-c2ccc(Br)cc2)cc1C(=O)c1ccccc1	u	n
O=c1cc(-c2ccc(F)cc2)nc(SCc2nc(-c3cccc(Cl)c3)no2)[nH]1	n	n
CCc1ccc(NCc2cc3ccc(OC)cc3n(CC(=O)Nc3ccc(C)c(Cl)c3)c2=O)cc1	25µM	n
N=C1/C(=C\c2ccc(SCc3ccco3)o2)C(=O)N=C2SC=NN12	u	n
Cc1cc(C)nc(N/N=C/c2ccccc2OCc2ccc([N+](=O)[O-])cc2)n1	n	n
COC(=O)/C=C1\S/C(=N/N=C/c2ccccc2)NC1=O	n	n
CC(C)[C@H](NC(=O)c1ccccc1)C(=O)OCC(=O)Nc1ccc(Cl)cc1C(F)(F)F	n	n
Cc1nc2cc(C(=O)OCC(=O)Nc3cccc(Cl)c3)ccc2n1-c1ccccc1	25µM	n
Cc1cccc(CSc2nc(N)c(C#N)c(-c3cccs3)c2C#N)c1	25.1µM	n
CC(C)(CC(=O)OCC(=O)Nc1ccc(F)c(Cl)c1)CC1=NS(=O)(=O)c2ccccc2N1	n	n
CCOC(=O)c1c(NC(=O)C2C3C=CC(CC3)C2C(=O)O)sc(C)c1C (stereo not given)	n	n
N#Cc1ccc(Cl)cc1NC(=O)COC(=O)[C@H](CCC(N)=O)NC(=O)c1ccc(F)cc1	20µM	20µM
Cc1ccc2oc(-c3cc(NC(=O)c4ccc5c(c4)OCCO5)cc(C)c3O)nc2c1	n	n
CCc1nnc(NC(=O)c2ccc(Cl)c(S(=O)(=O)N3CCc4ccccc43)c2)s1	12.6µM	n
CC1=C(C(=O)Nc2ccc(Cl)cc2)C(c2ccccc2)n2ncc(C(=O)Nc3ccccc3)c2N1 (stereo not given)	u	n
Cc1nn2cc(-c3ccc(Cl)cc3)nc2s1	u	n
SMILES	Cruzain inh noDet	Cruzain inh Det
Cc1ccc2oc(-c3cccc(NC(=S)NC(=O)/C=C/c4ccco4)c3)nc2c1	4µM	n
CS(=O)(=O)N1CCN(c2ccccc2NC(=O)c2ccc(-c3ccc(Cl)cc3Cl)o2)CC1	3.16µM	n
Cc1cc2oc(=O)cc(-c3ccccc3)c2c(C)c1-c1cccc(N)c1	u	n
COc1ccc2[nH]cc(CCNc3nc(-c4ccc(C(=O)N(C)C)cc4)nc4ccccc34)c2c1	n	n
CCOc1ccc(N=c2oc3cc(O)ccc3cc2C(=O)NCC2CCCO2)cc1 (stereo not given)	6.3µM	n
O=C(Nc1nc2c(s1)CCCC2)c1cccnc1	n	n
O=C(CSc1nc2ccccc2s1)NNC(=O)Nc1ccc(Cl)c(Cl)c1	u	n
COc1cc(/C=N/NC(=S)N/N=C/c2cc(OC)c(OC)c(OC)c2)cc(OC)c1OC	u	14.1µM
COc1ccc(C(=O)COc2ccc(NC(C)=O)cc2)cc1	n	n
O=S(=O)(c1ccccc1)N1CCN(c2nc3ccccc3s2)CC1	n	n
O=C(NC1CCCc2ccccc21)c1cccc(S(=O)(=O)N2CCN(c3ccccc3)CC2)c1 (stereo not given)	u	n
CC1=NN2C(=N)/C(=C\c3ccc(SCc4ccccc4)o3)C(=O)N=C2S1	7.9µM	n
Cc1ccccc1NC(=O)/C(=C/c1ccccc1)c1ccccc1	n	n
O=C(O)C1OC(O)C(O)C(O)C1O (stereo not given)	n	n
N#Cc1cc2c(=O)n3ccccc3nc2n(CCN2CCOCC2)c1=O	n	n
Cc1ccc(Cn2ccc(NC(=O)c3cc(-c4ccc(Br)cc4)on3)n2)cc1	4µM	n
COc1cc(-c2nnc(SCC(=O)N3CCCc4ccccc43)o2)cc(OC)c1OC	u	n
CC(C)c1ccc(NC(=O)COC(=O)[C@H](CCC(N)=O)NC(=O)c2ccc(F)cc2)cc1	n	u
O=C(c1ccc(Cl)cc1)n1nc(-c2ccccc2)nc1NCc1ccco1	n	n
N=C(N)SCCc1ccc(CCSC(=N)N)cc1	n	n
COc1ccc(/C=C(/CC(=O)NCc2ccc(Cl)cc2)c2nc3ccccc3s2)cc1	31.6µM	n
Cc1nc2nc(C)c(NS(=O)(=O)c3ccc(F)cc3)c(=O)n2[nH]1	n	n
COc1ccc(/C=N/NS(=O)(=O)c2ccccc2)cc1OC(=O)c1ccc(C)cc1	u	n
O=c1[nH]c(=S)c2[nH]c(=O)n(-c3ccccc3)c2[nH]1	n	n
CCOC(=O)c1oc2c(c1C)-c1nn(Cc3ccc(Cl)cc3)cc1CC2	n	n
SMILES	Cruzain inh noDet	Cruzain inh Det
Cc1cc(=O)n(C(C)C(=O)NCc2ccccc2Cl)c2c1c(C)nn2-c1ccccc1 (stereo not given)	n	n
COc1ccc(S(=O)(=O)Nc2cccc(S(=O)(=O)N3CCCCCC3)c2)cc1	n	n
Cn1c(SCC(=O)Nc2ccc3c(c2)oc2ccccc23)nnc1-c1ccccc1	13µM	n
COc1ccc2[nH]cc(CCNc3ncnc4ccc(-c5ccc6c(c5)OCO6)cc34)c2c1	32µM	n
CCNC(=S)N/N=C/c1cn(Cc2ccccc2F)c2ccccc12	u	n
Cc1cc(C)c2nc(NC(=O)c3ccc(S(=O)(=O)N4CCCC4)cc3)sc2c1	u	n
COC(=O)c1ccc(C(NC(=O)OCc2ccccc2)/C(C)=C/[C@@H](C)C(=O)Nc2ccc(OC)cc2)cc1 (stereo not given in full)	u	n
Cc1ccc(CNS(=O)(=O)c2ccc3[nH]c4c(c3c2)CCCCC4)cc1	n	n
c1ccc(N2CCN(c3nc4cc5c(cc4s3)OCO5)CC2)cc1	13µM	n
Cc1oc2c(cc(NS(=O)(=O)c3cccs3)c3ccccc32)c1C(=O)OC(C)C	32µM	n
Cc1c(NC(=O)C(C)(C)Oc2ccc(Cl)cc2)cccc1-c1nc2ncccc2o1	n	n
CCc1ccccc1NC(=O)CN(C)S(=O)(=O)c1cccc2nsnc12	n	n
CCOc1cccc2sc(NC(=O)c3ccc(S(=O)(=O)N4CCCc5ccccc54)cc3)nc12	2µM	n
COc1ccc(Br)cc1CN1C(=O)c2ccccc2C1C(=O)NC1CCCCCC1 (stereo not given)	n	n
Cc1ccc(NC(=O)/C=C/c2ccc([N+](=O)[O-])s2)cc1	32µM	n
CC(Sc1nnc(NC2CCCCC2)s1)C(=O)Nc1ccc2c(c1)C(=O)c1ccccc1C2=O (stereo not given)	15.8µM	n
